Experimental data from PubChem BioAssay AID686979 (National Center for Advancing Translational Sciences (NCATS), 2013).
Out of some 420,000 compounds screened, about 50,000 (12%) were called active. Entries that show only a call come without a potency. About 26% were inconclusive and are not listed. The call rests on the fitted dose curve; in most records, active means well fitted inhibition curve with a large enough effect; inconclusive means small, poorly fitted or top-dose-only effect; inactive means flat fitted curve, though single readings scatter. For the sample, actives were picked, then their nearest neighbours and some compounds at random. Where a SMILES comes first, the peptide text is derived from it. [ ]: non-standard residue; d: D form. The star is where a group is joined. PhAc = O=C(Cc1ccccc1)*

Assay: qHTS for Inhibitors of human tyrosyl-DNA phosphodiesterase 1 (TDP1): qHTS in cells in presence of CPT; further: nearly all actives have a fitted effect of over 55% in size
Conditions: chicken DT40 Tdp1-/-;hTDP1 cells + 20 nM CPT, ATP luminescence, 48 h; series mostly up to 46.2 µM
In short: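 Cell growth measured by CellTiter-Glo luminescence after a minimum 48 h, 37 C compound exposure with 20 nM CPT in Tdp1-knockout DT40 cells stably expressing hTDP1, seeded 400/well; qHTS titration format.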
Potency means the concentration at half of the fitted maximal effect.

Row | SMILES | Potency
1 | CCc1ccccc1OCC(=O)Nc1ccc2c(c1)OCCO2 | inactive
2 | Cc1cc2c(=O)n(CC(=O)NCC(=O)Nc3ccc(C(C)C)cc3)cnc2s1 | inactive
3 | COc1ccc(CN2C(=O)C(CC(=O)NC3CCCCC3)CC(C(=O)N3CCOCC3)=C2C)cc1 (stereo not given) | inactive
4 | CCc1ccc2c(c1)NC(=O)C2(C)Cc1ccc(OC(F)(F)F)cc1 (stereo not given) | 20.6 µM (active)
5 | Cc1ccc(C(=O)Nc2cccc3ncccc23)cc1[N+](=O)[O-] | inactive
6 | CC1(Cc2ccccc2C#N)C(=O)Nc2ccc(-c3ccc4[nH]ccc4c3)cc21 (stereo not given) | 1.46 µM (active)
7 | Cc1cc(C)nc(NS(=O)(=O)c2ccc(N3C(=O)C4CCCCC4C3=O)cc2)n1 (stereo not given) | inactive
8 | CCOC(=O)CSc1nc2c(sc(=S)n2CCc2ccccc2)c(=O)n1Cc1ccco1 | 20.6 µM (active)
9 | COc1ccc(CS(=O)/C(Cl)=C(/Cl)C(=O)Nc2ccc(OC)nc2)cc1 (stereo not given) | 0.0184 µM (active)
10 | CCOC(=O)c1sc2nc(C)nc(Nc3ccc(OC)c(OC)c3)c2c1C | inactive
11 | CCC/C=C(\CCC)C(NC(=O)Cc1ccccc1)c1ccc(C(=O)OC)cc1 (stereo not given) | 18.4 µM (active)
12 | CCOc1ccc(CNC(=O)Cn2cc3c(n2)-c2c(oc(C(=O)N4CCCC4)c2C)CC3)cc1 | 29.1 µM (active)
13 | Cc1ccc2c(c1)NC(=O)[C@@]1(C)[C@@H](c3ccccc3)[C@H]3COc4ccc(Cl)cc4[C@@H]3N1C2=O | 25.9 µM (active)
14 | COc1cc(SC)ccc1C(=O)NNC(=O)C1COc2ccccc2O1 (stereo not given) | inactive
15 | O=C1C2CCCN2C(=O)N1CCCCN1CCN(c2cccc(C(F)(F)F)c2)CC1 (stereo not given) | inactive
16 | CC1CCN(c2ccc([N+](=O)[O-])cc2C(N)=O)CC1 | inactive
17 | CCOc1ccc(C(CC(=O)O)NC(=O)C23CC4CC(CC(C4)C2)C3)cc1OC (stereo not given) | inactive
18 | O=C(C1CCC1)N1CCN(c2ccccc2)CC1 | inactive
19 | COc1ccc(NS(=O)(=O)c2ccc(F)cc2F)cn1 | inactive
20 | O=C(CN1CCN(c2ncc(C(F)(F)F)cc2Cl)CC1)Nc1ccc2c(c1)OCO2 | inactive
21 | COc1ccc(CNC(=O)CCN2C(=O)c3ccccc3C2=O)cc1 | inactive
22 | CC(C)(O)C(=O)NN(C(=O)c1ccccc1)c1cccc(Br)c1 | inactive
23 | Cc1ccc(CNC(=O)CCc2c(C)nc3c(c(C)nn3-c3ccccc3)c2C)cc1 | inactive
24 | CC1CCCCC1NC(=O)c1cn(C)c2ccc(S(=O)(=O)N3CCOCC3)cc2c1=O (stereo not given) | inactive
25 | O=C(O)c1cc(S(=O)(=O)Nc2ccc3cn[nH]c3c2)ccc1Br | inactive
26 | NC(=O)COc1ccc(C23CC4CC(CC(C4)C2)C3)cc1 | inactive
27 | O=C1/C(=C\c2ccc(O)cc2)CCC1CNc1ccc(Cl)cc1 (stereo not given) | 4.61 µM (active)

Row | SMILES | Potency
28 | COc1ccc(C2=NN(C(=O)CCC(=O)O)C(c3cccs3)C2)cc1OC (stereo not given) | inactive
29 | CC(=O)c1sc(N)nc1C | inactive
30 | O=C1C(=O)N(CCCO)C(c2ccccc2)/C1=C(\O)c1ccc(Br)cc1 (stereo not given) | inactive
31 | Cn1c(N)cc(=O)n(C)c1=S | inactive
32 | O=C(Nc1cc2c3c(c1)CC(=O)N3CCC2)c1ccccc1F | inactive
33 | CC(C(=O)N(C)CC(=O)Nc1ccccc1C(F)(F)F)N1C(=O)c2ccccc2C1=O (stereo not given) | inactive
34 | CC1=C(C(N)=O)C(c2ccc(F)cc2)n2nc(CCCO)nc2N1 (stereo not given) | inactive
35 | COc1ccccc1CNC(=O)CCCN1C(=O)NC2(CCCC2)C1=O | inactive
36 | CCc1c(C)c2ccc(OC3CCCCC3=O)cc2oc1=O (stereo not given) | inactive
37 | C=CCN1CCN(c2ccncc2S(=O)(=O)N2CCN(C)CC2)CC1 | inactive
38 | CN(Cc1ccccc1)C(=O)CCC1CCN(C(=O)c2ccco2)CC1 | inactive
39 | O=S(=O)(Cc1nnnn1-c1ccccc1)c1ccccc1 | inactive
40 | CCCCNC(=O)c1c[nH]c2ccc(S(=O)(=O)Nc3ccc(OCC)cc3)cc2c1=O | inactive
41 | Cc1cc(C)n(-c2c(F)c(F)c(COC(=O)c3ccccc3)c(F)c2F)n1 | inactive
42 | O=C(C1CC(=O)N(C2CCCC2)C1)N1CCN(c2cccc(C(F)(F)F)c2)CC1 (stereo not given) | 14.6 µM (active)
43 | CC(Nc1nc(C(F)(F)F)nc2ccccc12)c1cccs1 (stereo not given) | 16.4 µM (active)
44 | CC(C)C[C@@H](NC(=O)[C@H]1CCCN1C(=O)Cc1ccccc1)C(N)=O (PhAc-[dP]-[dL]-NH2) | inactive
45 | O=C(c1ccc[nH]c1=S)N1CCN(S(=O)(=O)c2ccc(Br)cc2Cl)CC1 | inactive
46 | CSC1=NN(c2ccccc2)CN(c2ccccc2)N1C | inactive
47 | Cc1ccccc1C(=O)O | inactive
48 | C#CCN(N(C)c1ncc(C(F)(F)F)cc1Cl)S(=O)(=O)c1ccc2ccccc2c1 | inactive
49 | O=C(Nc1c(Br)cc2c(c1Br)Cc1ccccc1-2)C(F)(F)F | inactive
50 | COc1cc(NS(=O)(=O)c2ccc(NC(=O)c3ccc([N+](=O)[O-])cc3)cc2)ncn1 | inactive
51 | COc1ccc(NC(=O)C2=NNC(=O)CC2)cc1S(=O)(=O)N1CCCCC1 | inactive
52 | COc1ccc(S(=O)(=O)N2CCN(CC(=O)NCC3(N4CCOCC4)CCCCC3)CC2)cc1 | inactive
53 | Cn1c(=O)c2c(SCC(=O)NCC3CCCO3)nc(-c3ccccc3F)nc2n(C)c1=O (stereo not given) | inactive
54 | COc1cccc2c1OCC(CN1CCN(C3CCCCC3)C(CCO)C1)=C2 (stereo not given) | inactive

Row | SMILES | Potency
55 | COc1ccc(-c2cc(=O)oc3cc(OCC(=O)N(C)C4CCS(=O)(=O)C4)ccc23)cc1 (stereo not given) | inactive
56 | CCN(CC)c1ccc(/C=N/Nc2nc(C)cc(C)n2)c(O)c1 | 4.11 µM (active)
57 | Cc1cccc(C(C)C)c1NC(=O)COC(=O)C1CC(=O)N(Cc2ccccc2)C1 (stereo not given) | inactive
58 | CCN(Cc1ccncc1)C(=O)CCc1ccccc1 | inactive
59 | O=C(N/N=C/c1ccc([N+](=O)[O-])cc1)C(=O)N1CCCC1 | inactive
60 | CCOC(=O)C1=C(C)c2ccccc2OC1(C)C(=O)OCC (stereo not given) | inactive
61 | NC(=S)N/N=C/c1ccc([N+](=O)[O-])cc1 | inactive
62 | COc1cccc(N2C(=O)CN(Cc3ccccc3)C2=S)c1 | inactive
63 | CCCCn1c(N)c(N(Cc2ccccc2OC)C(=O)COc2cc(C)ccc2Cl)c(=O)[nH]c1=O | inactive
64 | CC(C)CCOc1ccc(C(=O)Nc2cc(S(=O)(=O)N3CCOCC3)ccc2N2CCOCC2)cc1 | 9.2 µM (active)
65 | O=C(CSc1cn(CC(=O)N2CCOCC2)c2ccccc12)Nc1ccccc1 | inactive
66 | CCS(=O)(=O)Nc1cc(C(=O)OC)ccc1C(=O)OC | inactive
67 | O=C(C(=O)N1CCc2ccccc2C1)c1c[nH]c2ccccc12 | inactive
68 | CC(=O)Nc1ccc(SCC(=O)NC(=O)c2ccc(Cl)cc2)cc1 | inactive
69 | CCCc1nc2ccccc2c(C(=O)OCc2nnc(-c3cc(OC)c(OC)c(OC)c3)o2)c1CC | 16.4 µM (active)
70 | Fc1cccc(Cl)c1COc1ccc(-c2nnco2)cc1 | inactive
71 | CC(CNC(=O)c1nnc(Cc2cccc(F)c2)o1)c1ccccc1 (stereo not given) | inactive
72 | O=C(NCCc1ccc2c(c1)OCCO2)c1cc2ccccc2o1 | 16.4 µM (active)
73 | Cc1ccc(N(C(=O)CNC(=O)c2ccco2)C(C(=O)NC2CCCC2)c2ccncc2)cc1 (stereo not given) | inactive
74 | CCOC(=O)c1c(S(=O)(=O)Nc2ccc(CN3CCC(C)CC3)cc2)c(C)n(C)c1C | inactive
75 | COc1ccc(OCC(=O)Nc2cc(C)c(Cl)cc2OC)c([N+](=O)[O-])c1 | inactive
76 | CC(C)CC(=O)NCC(c1ccc2c(c1)OCO2)N1CCN(c2ccc(F)cc2)CC1 (stereo not given) | 16.4 µM (active)
77 | CCN1CCN(C(=O)c2cc3cc4ccc(OC)cc4nc3s2)CC1 | inactive
78 | CCCCNc1nc2c(c(=O)n(C)c(=O)n2C)n1Cc1cccc(OC)c1 | 2.91 µM (active)
79 | Cc1cc(=O)[nH]c(SCc2ccc(Cl)cc2)n1 | inactive
80 | CN(Cc1c(F)cccc1Cl)S(=O)(=O)c1cccs1 | inactive
81 | CC(C)[C@H]1CC[C@@H](C)C[C@H]1O | inactive

Row | SMILES | Potency
82 | N/C(=N\OC(=O)CCn1cccc(C(F)(F)F)c1=O)c1ccc(OC(F)(F)F)cc1 | inactive
83 | O=C(CSc1nccn1-c1cccc(F)c1)NC1CCCC1 | inactive
84 | CC(C)c1cc(C(=O)O)n[nH]1 | inactive
85 | COCCNC(=S)N(CCc1c(C)[nH]c2ccc(C)cc12)Cc1cccnc1 | inactive
86 | Cc1ccc(-c2nnc(SCc3ccccc3C)o2)cc1 | inactive
87 | Cc1cccc(-c2nc(SCC(=O)Nc3cc(C)on3)c3c(=O)n(C)c(=O)n(C)c3n2)c1 | inactive
88 | O=C(CCc1nc(CN2CCN(S(=O)(=O)c3ccc(Br)cc3)CC2)no1)N1CCCCC1 | inactive
89 | COc1ccc(-c2noc(CNC(=O)C(C)Oc3ccccc3)n2)cc1 (stereo not given) | inactive
90 | O=C(NCCc1ccc(C(F)(F)F)cc1)c1ccc2c(c1)OCO2 | inactive
91 | O=S(=O)(NC1CC2CCC1C2)c1ccc(Cl)cc1 (stereo not given) | inactive
92 | C/C(=N/OC(=O)c1ccc(Br)cc1)c1ccc(C)cc1 | inactive
93 | Cc1cc(C)c(C#N)c(Nc2cccc(Br)c2)n1 | inactive
94 | Cc1cc(C(=O)NCCc2ccc(Cl)cc2)n(-c2ccccc2)n1 | 20.6 µM (active)
95 | O=C(Nc1cccc2ccccc12)NC1CC1 | inactive
96 | COc1ccc(S(=O)(=O)NC(C)C(=O)NCc2ccncc2)cc1Cl (stereo not given) | inactive
97 | Cc1cc(C)cc(NS(=O)(=O)c2ccc(-c3cc(C)no3)s2)c1 | 2.59 µM (active)
98 | O=C(N/N=C/c1cccnc1)c1cc2ccccc2cc1O | inactive
99 | Cc1cccc(CSc2nnc(C)c(=O)n2N)c1 | inactive
100 | CC(=O)NC(c1ccccc1)c1nc(-c2ccccc2C)cs1 (stereo not given) | inactive
101 | Cc1ccc(C(=O)Nc2nc3ccc(Cl)cc3s2)o1 | inactive
102 | CC1=CC(=NNS(=O)(=O)c2ccc([N+](=O)[O-])cc2)CC(C)(C)C1 | inactive
103 | CCOC(CNC(=O)C1CCN(S(=O)(=O)c2ccc3nc4c(c(C(=O)O)c3c2)CC(C)CC4)CC1)OCC (stereo not given) | inactive
104 | COc1cc(CN(C(=O)c2ccccc2Br)c2ccccn2)cc(OC)c1OC | 18.4 µM (active)
105 | Cc1ccc(/C=C/C(=O)Nc2ccc([N+](=O)[O-])c(NC(=O)/C=C/c3ccc(C)o3)c2)o1 | 11.6 µM (active)
